Test results reported in the supplement of paper PMC11732987, “Enantioselective OTUD7B fragment discovery through chemoproteomics screening and high-throughput optimisation” (Communications Chemistry, 2025).
Values without a mark were called inactive.

How the values were obtained:
Test in all cases: log2 ratio of Biotin-Ahx-Ub-VS probe labelling (fragment/DMSO); higher = less target engagement (more negative = stronger competition), active = hit call of the paper (q ≤ 0.05, log2 ratio ≤ -1)
Conditions in all cases: compound concentration: 200 uM; treatment time: 3 h
[1] = molecular target: T1, ALG13 (UniProt Q9NP73)
T1 sequence (whole entry): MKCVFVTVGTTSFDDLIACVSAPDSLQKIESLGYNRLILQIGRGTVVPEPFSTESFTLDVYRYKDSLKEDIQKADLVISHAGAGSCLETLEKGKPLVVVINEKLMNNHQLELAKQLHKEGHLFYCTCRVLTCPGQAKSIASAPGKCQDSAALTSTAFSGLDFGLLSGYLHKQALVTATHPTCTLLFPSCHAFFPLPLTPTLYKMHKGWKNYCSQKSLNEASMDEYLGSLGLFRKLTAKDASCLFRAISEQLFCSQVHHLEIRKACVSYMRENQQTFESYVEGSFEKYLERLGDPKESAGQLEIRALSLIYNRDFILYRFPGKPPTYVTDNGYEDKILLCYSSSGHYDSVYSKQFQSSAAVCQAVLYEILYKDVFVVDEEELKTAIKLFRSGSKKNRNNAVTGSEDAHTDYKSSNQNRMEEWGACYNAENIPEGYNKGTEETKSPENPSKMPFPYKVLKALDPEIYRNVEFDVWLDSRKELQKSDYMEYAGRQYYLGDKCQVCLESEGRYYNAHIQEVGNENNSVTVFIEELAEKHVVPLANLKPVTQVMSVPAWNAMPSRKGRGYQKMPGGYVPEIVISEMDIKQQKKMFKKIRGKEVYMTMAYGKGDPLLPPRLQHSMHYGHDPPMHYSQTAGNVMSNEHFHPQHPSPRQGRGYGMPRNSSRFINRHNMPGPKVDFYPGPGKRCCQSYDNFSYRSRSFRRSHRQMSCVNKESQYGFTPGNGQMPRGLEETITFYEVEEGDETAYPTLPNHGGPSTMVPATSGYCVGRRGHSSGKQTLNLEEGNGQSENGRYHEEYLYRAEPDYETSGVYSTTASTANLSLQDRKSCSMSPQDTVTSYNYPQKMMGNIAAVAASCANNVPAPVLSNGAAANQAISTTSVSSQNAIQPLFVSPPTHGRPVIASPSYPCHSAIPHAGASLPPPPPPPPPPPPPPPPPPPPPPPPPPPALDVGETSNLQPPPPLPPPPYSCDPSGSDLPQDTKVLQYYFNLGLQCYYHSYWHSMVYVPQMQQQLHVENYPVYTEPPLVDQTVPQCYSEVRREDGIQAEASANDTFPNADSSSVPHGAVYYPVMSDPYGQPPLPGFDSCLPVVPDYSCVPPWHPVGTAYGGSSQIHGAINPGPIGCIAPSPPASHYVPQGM
Outline: (§1)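 In triplicate, 495 µg of HEK293T lysate per sample was incubated with fragment at 200 µM or vehicle for 3 h. Biotin-Ahx-Ub-VS was then added to 0.5 µM final for 1 h, and labelled DUBs were captured with NeutrAvidin, digested with LysC and trypsin, and measured by diaPASEF LC-MS/MS. Data are average log2 fragment/vehicle ratios by unpaired t-test from global-median-normalised Spectronaut label-free quantities, restricted to proteins with ≥2 unique peptides.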

[2] = molecular target: ATXN3 (UniProt P54252)
Outline: as §1

[3] = molecular target: T2, BAP1 (UniProt Q92560)
T2 sequence (whole entry): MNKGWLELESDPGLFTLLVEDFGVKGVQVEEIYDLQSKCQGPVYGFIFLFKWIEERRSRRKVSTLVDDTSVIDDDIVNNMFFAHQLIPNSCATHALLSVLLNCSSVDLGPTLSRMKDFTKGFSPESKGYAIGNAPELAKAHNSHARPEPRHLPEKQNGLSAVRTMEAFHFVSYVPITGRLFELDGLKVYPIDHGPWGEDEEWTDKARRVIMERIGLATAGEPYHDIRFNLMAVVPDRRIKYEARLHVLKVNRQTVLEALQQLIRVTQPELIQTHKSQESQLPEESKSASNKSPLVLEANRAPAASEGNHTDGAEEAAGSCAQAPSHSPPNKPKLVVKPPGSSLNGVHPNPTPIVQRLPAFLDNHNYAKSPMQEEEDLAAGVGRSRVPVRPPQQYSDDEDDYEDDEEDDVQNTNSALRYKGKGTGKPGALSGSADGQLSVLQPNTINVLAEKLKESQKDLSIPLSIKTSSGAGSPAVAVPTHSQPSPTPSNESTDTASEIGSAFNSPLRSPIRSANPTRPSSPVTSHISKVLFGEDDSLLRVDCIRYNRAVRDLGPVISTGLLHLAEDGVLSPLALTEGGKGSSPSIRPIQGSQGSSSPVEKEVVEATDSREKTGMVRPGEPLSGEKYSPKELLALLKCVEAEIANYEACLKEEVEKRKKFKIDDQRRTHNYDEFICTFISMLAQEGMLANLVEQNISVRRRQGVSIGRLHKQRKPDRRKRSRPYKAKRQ
Outline: as §1

[4] = molecular target: EIF3F (UniProt O00303)
Outline: as §1

[5] = molecular target: EIF3H (UniProt O15372)
Outline: as §1

[6] = molecular target: T3, FAM105A (UniProt Q9NUU6)
T3 sequence (whole entry): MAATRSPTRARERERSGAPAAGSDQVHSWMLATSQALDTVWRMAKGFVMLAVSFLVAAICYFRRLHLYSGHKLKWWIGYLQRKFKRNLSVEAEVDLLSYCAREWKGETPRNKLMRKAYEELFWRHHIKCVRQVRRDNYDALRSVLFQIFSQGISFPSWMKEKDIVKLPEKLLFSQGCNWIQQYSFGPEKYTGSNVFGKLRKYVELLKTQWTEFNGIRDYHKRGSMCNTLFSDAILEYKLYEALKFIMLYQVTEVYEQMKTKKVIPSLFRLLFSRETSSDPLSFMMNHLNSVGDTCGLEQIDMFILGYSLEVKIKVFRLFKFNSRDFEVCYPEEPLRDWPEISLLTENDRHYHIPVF
Outline: as §1

[7] = molecular target: OTUB1 (UniProt Q96FW1)
Outline: as §1

[8] = molecular target: T4, OTUD4 (UniProt Q01804)
T4 sequence (whole entry): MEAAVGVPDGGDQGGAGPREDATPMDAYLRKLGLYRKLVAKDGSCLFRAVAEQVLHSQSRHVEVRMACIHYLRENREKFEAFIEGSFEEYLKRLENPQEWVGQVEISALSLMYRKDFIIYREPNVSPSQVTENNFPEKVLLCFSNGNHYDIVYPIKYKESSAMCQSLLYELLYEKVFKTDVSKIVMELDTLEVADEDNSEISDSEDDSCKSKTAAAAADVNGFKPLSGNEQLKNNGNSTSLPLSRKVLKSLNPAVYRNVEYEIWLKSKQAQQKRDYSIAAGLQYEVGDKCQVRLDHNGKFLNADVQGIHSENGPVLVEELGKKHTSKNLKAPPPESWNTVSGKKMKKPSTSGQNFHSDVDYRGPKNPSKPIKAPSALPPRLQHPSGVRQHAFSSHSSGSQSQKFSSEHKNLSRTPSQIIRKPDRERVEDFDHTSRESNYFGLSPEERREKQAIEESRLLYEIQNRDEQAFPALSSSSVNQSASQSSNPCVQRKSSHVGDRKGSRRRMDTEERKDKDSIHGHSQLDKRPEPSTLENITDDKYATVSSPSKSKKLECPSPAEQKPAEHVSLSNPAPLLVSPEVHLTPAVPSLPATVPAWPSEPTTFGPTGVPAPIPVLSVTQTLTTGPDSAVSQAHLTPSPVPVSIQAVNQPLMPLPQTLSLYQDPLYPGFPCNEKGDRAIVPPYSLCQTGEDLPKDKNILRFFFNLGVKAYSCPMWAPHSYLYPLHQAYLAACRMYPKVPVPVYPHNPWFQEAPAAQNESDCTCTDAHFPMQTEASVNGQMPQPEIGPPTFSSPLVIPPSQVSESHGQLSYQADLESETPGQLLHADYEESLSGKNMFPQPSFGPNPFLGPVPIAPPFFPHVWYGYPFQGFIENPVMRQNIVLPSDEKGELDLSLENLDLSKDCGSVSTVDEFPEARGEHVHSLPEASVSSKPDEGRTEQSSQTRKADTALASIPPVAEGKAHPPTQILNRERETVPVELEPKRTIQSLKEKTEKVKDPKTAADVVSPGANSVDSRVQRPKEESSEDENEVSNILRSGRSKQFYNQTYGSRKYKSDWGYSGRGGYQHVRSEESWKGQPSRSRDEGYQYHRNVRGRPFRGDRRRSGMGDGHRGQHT
Outline: as §1

[9] = molecular target: T5, OTUD5 (UniProt Q96G74)
T5 sequence (whole entry): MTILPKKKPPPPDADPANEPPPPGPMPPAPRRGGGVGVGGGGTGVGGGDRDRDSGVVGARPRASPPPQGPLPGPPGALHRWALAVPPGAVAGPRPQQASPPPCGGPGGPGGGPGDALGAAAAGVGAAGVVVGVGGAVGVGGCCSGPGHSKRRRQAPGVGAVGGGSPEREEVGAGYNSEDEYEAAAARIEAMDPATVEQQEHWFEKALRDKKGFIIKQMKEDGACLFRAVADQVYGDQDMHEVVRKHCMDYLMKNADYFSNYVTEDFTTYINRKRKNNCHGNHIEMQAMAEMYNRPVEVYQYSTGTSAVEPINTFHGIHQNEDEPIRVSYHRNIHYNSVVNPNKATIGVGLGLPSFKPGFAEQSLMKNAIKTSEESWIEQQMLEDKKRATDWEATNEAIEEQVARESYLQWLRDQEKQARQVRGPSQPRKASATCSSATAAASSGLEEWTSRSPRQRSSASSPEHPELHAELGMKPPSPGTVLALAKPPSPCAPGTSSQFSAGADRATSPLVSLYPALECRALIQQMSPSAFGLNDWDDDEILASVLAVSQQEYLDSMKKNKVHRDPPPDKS
Outline: as §1

Sequence of ATXN3 (P54252 whole entry): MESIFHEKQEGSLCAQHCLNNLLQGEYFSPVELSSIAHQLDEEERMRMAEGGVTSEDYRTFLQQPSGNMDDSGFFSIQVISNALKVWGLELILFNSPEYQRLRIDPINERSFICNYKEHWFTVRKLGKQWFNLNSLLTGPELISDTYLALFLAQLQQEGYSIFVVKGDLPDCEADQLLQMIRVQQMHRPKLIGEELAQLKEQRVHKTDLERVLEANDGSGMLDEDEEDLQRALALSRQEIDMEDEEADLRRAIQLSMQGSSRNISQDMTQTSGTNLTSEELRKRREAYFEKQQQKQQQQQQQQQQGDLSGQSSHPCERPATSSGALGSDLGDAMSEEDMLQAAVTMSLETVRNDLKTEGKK
Sequence of OTUB1 (Q96FW1 whole entry): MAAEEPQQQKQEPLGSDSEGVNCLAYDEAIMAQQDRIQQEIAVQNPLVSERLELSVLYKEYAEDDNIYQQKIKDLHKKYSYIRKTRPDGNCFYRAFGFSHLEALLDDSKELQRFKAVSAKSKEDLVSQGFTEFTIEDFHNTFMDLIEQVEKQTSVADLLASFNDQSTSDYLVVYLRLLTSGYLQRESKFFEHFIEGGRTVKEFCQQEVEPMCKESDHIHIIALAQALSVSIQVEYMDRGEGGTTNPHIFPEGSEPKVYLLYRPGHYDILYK
Sequence of EIF3F (O00303 whole entry): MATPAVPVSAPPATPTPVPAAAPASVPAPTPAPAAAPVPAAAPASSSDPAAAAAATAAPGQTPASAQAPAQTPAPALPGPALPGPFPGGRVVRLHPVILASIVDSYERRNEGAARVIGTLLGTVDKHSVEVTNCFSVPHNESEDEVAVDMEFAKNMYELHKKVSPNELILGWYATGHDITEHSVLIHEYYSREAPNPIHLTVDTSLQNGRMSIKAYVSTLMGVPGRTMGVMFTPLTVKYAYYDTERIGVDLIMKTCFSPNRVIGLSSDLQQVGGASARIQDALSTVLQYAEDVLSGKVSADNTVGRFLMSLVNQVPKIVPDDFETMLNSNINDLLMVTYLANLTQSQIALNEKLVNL
Sequence of EIF3H (O15372 whole entry): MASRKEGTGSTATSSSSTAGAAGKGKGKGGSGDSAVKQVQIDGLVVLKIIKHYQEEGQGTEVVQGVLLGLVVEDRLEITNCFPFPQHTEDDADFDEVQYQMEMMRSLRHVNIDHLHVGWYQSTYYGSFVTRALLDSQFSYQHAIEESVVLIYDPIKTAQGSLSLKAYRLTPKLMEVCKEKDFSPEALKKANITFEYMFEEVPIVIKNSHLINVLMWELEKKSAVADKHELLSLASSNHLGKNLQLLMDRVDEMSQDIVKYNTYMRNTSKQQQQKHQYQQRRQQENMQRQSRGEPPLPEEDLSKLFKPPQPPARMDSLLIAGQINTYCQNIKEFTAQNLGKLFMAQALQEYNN

NS(=O)(=O)c1ccc(Cl)c(NC(=O)CCl)c1
log2 ratio of Biotin-Ahx-Ub-VS probe labelling [1]: -0.591 | log2 ratio of Biotin-Ahx-Ub-VS probe labelling [2]: -0.697 | log2 ratio of Biotin-Ahx-Ub-VS probe labelling [3]: -4.06 (active) | log2 ratio of Biotin-Ahx-Ub-VS probe labelling [4]: -0.117 | log2 ratio of Biotin-Ahx-Ub-VS probe labelling [5]: 0.198 | log2 ratio of Biotin-Ahx-Ub-VS probe labelling [6]: 0.226 | log2 ratio of Biotin-Ahx-Ub-VS probe labelling [7]: -0.37 | log2 ratio of Biotin-Ahx-Ub-VS probe labelling [8]: -2.55 (active) | log2 ratio of Biotin-Ahx-Ub-VS probe labelling [9]: -1.72 (active)
